From PubChem
UCHL1 inh = inhibitors of human UCHL1 deubiquitinase; Ubiquitin carboxyl-terminal hydrolase isozyme L1 (Homo sapiens), P09936; purified UCHL1, Ub-rhodamine cleavage fluorescence; inhibition, % at 20 µM; actives 0.2% (n = 47,000); AID 1645859, 2021
USP7 inh = inhibitors of human USP7 deubiquitinase. AID 1645854, 2021. actives 0.3% (n = 47,000). Ubiquitin carboxyl-terminal hydrolase 7 (Homo sapiens), Q93009. inhibition, % at 20 µM. purified USP7, Ub-rhodamine cleavage fluorescence
Target sequence (Q93009 whole entry, looked up): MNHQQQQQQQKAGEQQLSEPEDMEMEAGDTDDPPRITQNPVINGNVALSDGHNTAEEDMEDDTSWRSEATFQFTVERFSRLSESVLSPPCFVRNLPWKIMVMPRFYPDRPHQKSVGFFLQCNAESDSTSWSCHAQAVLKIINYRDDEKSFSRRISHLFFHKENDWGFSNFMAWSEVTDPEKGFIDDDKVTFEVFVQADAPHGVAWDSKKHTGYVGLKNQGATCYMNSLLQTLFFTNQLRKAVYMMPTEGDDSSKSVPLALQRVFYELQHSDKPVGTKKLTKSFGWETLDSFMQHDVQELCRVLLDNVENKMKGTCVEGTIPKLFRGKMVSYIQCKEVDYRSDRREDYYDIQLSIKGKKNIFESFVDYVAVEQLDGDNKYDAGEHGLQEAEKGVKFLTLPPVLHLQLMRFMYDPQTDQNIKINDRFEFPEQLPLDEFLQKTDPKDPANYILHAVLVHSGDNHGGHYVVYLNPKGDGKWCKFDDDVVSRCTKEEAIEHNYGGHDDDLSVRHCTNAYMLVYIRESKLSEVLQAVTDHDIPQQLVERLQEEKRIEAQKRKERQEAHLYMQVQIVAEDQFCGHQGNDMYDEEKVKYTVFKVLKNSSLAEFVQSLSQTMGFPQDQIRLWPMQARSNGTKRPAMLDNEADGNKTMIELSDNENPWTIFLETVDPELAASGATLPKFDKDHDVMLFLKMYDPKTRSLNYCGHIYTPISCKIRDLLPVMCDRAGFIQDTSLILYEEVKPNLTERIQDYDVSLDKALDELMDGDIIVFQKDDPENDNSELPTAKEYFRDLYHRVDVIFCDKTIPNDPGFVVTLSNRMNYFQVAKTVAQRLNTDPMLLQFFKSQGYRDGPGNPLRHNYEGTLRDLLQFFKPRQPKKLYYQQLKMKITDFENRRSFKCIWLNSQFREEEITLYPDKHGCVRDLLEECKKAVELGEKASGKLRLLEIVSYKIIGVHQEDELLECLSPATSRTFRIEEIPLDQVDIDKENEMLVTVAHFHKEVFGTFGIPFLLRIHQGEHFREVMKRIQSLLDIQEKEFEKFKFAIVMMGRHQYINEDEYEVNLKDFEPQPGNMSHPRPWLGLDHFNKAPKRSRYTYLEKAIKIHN
USP10 block = inhibitors of human USP10 deubiquitinase | purified USP10, Ub-rhodamine fluorescence, 60 min | actives 1.1% (n = 47,000) | inhibition, % at 20 µM | Ubiquitin carboxyl-terminal hydrolase 10 (Homo sapiens), Q14694
USP8 inh = inhibitors of human USP8 deubiquitinase; Ubiquitin carboxyl-terminal hydrolase 8 (Homo sapiens), P40818; purified USP8, Ub-rhodamine cleavage fluorescence, 30 min; inhibition, % at 20 µM; actives 4.2% (n = 47,000); AID 1645853, 2021
USP17 block = inhibitors of human USP17 deubiquitinase; inhibition, % at 50 µM; actives 6.5% (n = 47,000); purified USP17, Ub-rhodamine cleavage fluorescence, 3 h; AID 1645855, 2021; Ubiquitin carboxyl-terminal hydrolase 17-like protein 5 (Homo sapiens), A8MUK1
USP30 inh = inhibitors of human USP30 deubiquitinase; Ubiquitin carboxyl-terminal hydrolase 30 (Homo sapiens), Q70CQ3; inhibition, % at 25 µM; purified USP30, Ub-rhodamine cleavage fluorescence; actives 5.3% (n = 47,000)
Starred values were filed as active, the others as inactive; . = no result shown. Most compounds without a hit are left out; they make up all but 12% or so of the library. Cut-off read from the data, not from the text of the source: active = inhibition above about 30%; inactive = the rest.

SMILES	UCHL1 inh	USP7 inh	USP10 block	USP8 inh	USP17 block	USP30 inh
COCC(=O)N1CCCC(c2ccc(Nc3cnccn3)cn2)C1 (centres undefined)	-2	0	0	-13	-3	1
COc1cccc(-c2[nH]c3ccccc3c2C2c3ccccc3C(=O)N2CC(=O)O)c1 (centres undefined)	-1	3	3	-65	10	8
O=C(Cn1cccc1-c1nc(-c2ccccc2)cs1)N1CCOCC1	0	1	9	19	74*	26
COc1ccc(NC(=O)N2CCn3cccc3C2c2ccc(OC)cc2)cc1 (centres undefined)	-11	-11	-3	-79	-50	-157
CC(C)OCCCn1c(=O)c2ccccc2n2c(CCC(=O)NCc3ccc4c(c3)OCO4)nnc12	5	-3	0	17	29	40*
CC(NC(=O)c1cnc(-c2ccccc2)nc1-c1ccncc1)c1ccc(F)cc1 (centres undefined)	-5	-4	0	2	-102	-175
Cc1ccn2cc(-c3ccc(NS(=O)(=O)c4ccccc4Cl)cc3)nc2n1	0	5	-1	7	27	-20
CCn1c(=O)[nH]c2cc(-c3nc(-c4ccccc4C)no3)ccc2c1=O	6	4	0	13	8	2
COc1ccc(N2CCN(c3ccc(Cl)cc3[N+](=O)[O-])CC2)cc1	3	2	5	33*	13	-23
Cc1ccc(-c2cc(C(=O)Nc3cccc(C)c3)[nH]n2)cc1	-4	2	-5	-12	-83	-76
O=C(NCCCS(=O)(=O)N1CCN(c2ncccn2)CC1)c1cccc(F)c1	3	0	0	-4	0	-14
Cn1c(=O)n([C@@H](Cc2ccccc2)C(=O)NCc2ccc(F)cc2)c(=O)c2ccccc21	3	-3	4	20	13	46*
Cc1ccc(-c2cc3c(=O)n(Cc4noc(CN5CCC(C)CC5)n4)ccn3n2)cc1	5	4	5	22	3	38*
O=C(Nc1nc2c(s1)CCC2)C1CCN(S(=O)(=O)c2ccc3c(c2)CCCC3)CC1	4	-20	11	36*	20	-102
CCn1c(=O)c2sccc2n2c(CCC(=O)NC3CCCCCC3)nnc12	2	1	-1	17	13	29
CCOC(=O)c1[nH]c(C)c(CN(CC2CCCO2)C(=O)CC)c1C (centres undefined)	0	0	1	-1	3	1
O=C(Nc1ccncc1)C1CCCN(S(=O)(=O)c2cccc3nsnc23)C1 (centres undefined)	-1	1	-1	-61	-8	-10
O=S(=O)(Nc1nnc(C2CC2)s1)c1cccc2nonc12	5	0	2	-2	37*	.
CCOC(=O)c1sc2c(c1C)c(=O)n(Cc1ccccc1)c(=O)n2CC(N)=O	-2	-85	4	-6	22	55*
COc1ccc(-n2c(=O)c3ccc(C(=O)NCCc4ccccc4)cc3n(CC(=O)NCCC3=CCCCC3)c2=O)cc1	1	17	55*	8	41*	4
COc1ccc(-n2nc(C)c3c2NC(=O)CC3C(=O)c2ccc(Cl)s2)cc1 (centres undefined)	0	-10	-1	-9	-12	-17
O=C(Cn1c(=O)nc(-c2ccccc2)c2ccccc21)NCc1ccc2c(c1)OCO2	0	-2	4	-46	68*	9
O=C(NCc1ccc(Cl)cc1)N1CCc2ccccc2C1	-2	-52	2	10	27	21
O=C(Nc1ccc2c(c1)OCCO2)NC1CCCCC1	-1	1	0	4	2	0
CS(=O)(=O)c1ccc2nc(NC(=O)Cn3ccc4ccc(Cl)cc43)sc2c1	0	-1	-2	24	26	15
SMILES	UCHL1 inh	USP7 inh	USP10 block	USP8 inh	USP17 block	USP30 inh
CC(=O)NC(Cc1cccc(C)c1)C(=O)NC1CCN(C(=O)C2CC2)CC1 (centres undefined)	3	3	2	11	14	19
COc1ccc2c(C)cc(SCC(=O)Nc3nsc(-c4ccc(C)cc4)n3)nc2c1	-1	1	6	-2	60*	82*
Cc1c(F)cccc1NC(=O)C1CCCN(c2nnc3ccccn23)C1 (centres undefined)	4	-5	0	17	4	8
O=C(Nc1ccccc1)N1CCCC2(CCCN2Cc2ccccc2F)C1 (centres undefined)	-1	1	0	9	3	32*
COC(=O)c1cccc2nc3c(C(C)O)cccc3nc12 (centres undefined)	-5	-1	-5	-20	-68	-26
COc1ccc(CNC(=O)c2nc(-c3ccc4cc[nH]c4c3)no2)cc1	8	13	10	16	26	41*
c1cncc(-c2cnc3sc(NCC4CC4)nn23)c1	2	-6	5	-26	-11	0
Nc1nc(SCc2ccc([N+](=O)[O-])cc2)[nH]c(=O)c1NC(=O)c1ccco1	2	13	24	39*	-27	-34
Cc1ccccc1NC(=O)Cc1nc(-c2cccc3ccccc23)cs1	-2	-3	0	73*	47*	17
COc1ccc(C2NC(=O)NC(C)=C2C(=O)OC2CCCC2)cc1OC (centres undefined)	-2	-5	0	35*	0	-1
COc1ccc2cc(-c3nc4cc(C)ccn4c3NCc3ccccc3)c(=O)[nH]c2c1	-26	-23	-7	-195	.	-413
c1cncc(CN2CCC[C@H]2c2nc(-c3ccc(-c4cncnc4)nc3)no2)c1	5	-55	-2	1	-37	-82
NC(=O)c1cccc(NC(=O)c2ccc(F)cc2F)c1	1	2	4	17	13	29
Cc1ccc(C(=O)C(C)OC(=O)c2cc3ccccc3oc2=O)cc1 (centres undefined)	0	0	4	-1	47*	.
O=C(NC(Cc1ccccc1)c1nc2ccccc2[nH]1)C1CC1 (centres undefined)	12	0	3	48*	54*	1
Cc1cc(C)cc(-n2ccn3c(CCC(=O)Nc4ccc(F)cc4)nnc3c2=O)c1	5	12	10	-14	22	49*
Cc1ccccc1CNC(=O)Cn1c(=O)n(-c2ccccc2)c2ncccc21	0	0	1	2	47*	14
O=C(Cn1ncc2c(N3CCCCC3)ncnc21)NCc1ccc2c(c1)OCO2	0	2	0	2	55*	55*
CCn1c(=O)n(CC(=O)c2ccc(Cl)cc2)c2c(C(N)=O)nc(-c3ccco3)nc21	22	40*	6	49*	36*	-82
